Experiments:
Test in all cases: DAPPL (digital affinity profiling via proximity ligation, sequencing); 10 mM Tris-HCl pH 7.5, 50 mM NaCl, 1 mM DTT, 4% glycerol, room temperature, 30 min; GST-TFs on glutathione beads, 16-mer random dsDNA library, 0.1% formaldehyde crosslink after washing; high values mean tight binding
Details in all cases: protein: recombinant; tags: N-terminal GST; dsDNA, one strand shown
[1] = target: T1, ERF (Homo sapiens, UniProt P50548 1-548)
T1 sequence: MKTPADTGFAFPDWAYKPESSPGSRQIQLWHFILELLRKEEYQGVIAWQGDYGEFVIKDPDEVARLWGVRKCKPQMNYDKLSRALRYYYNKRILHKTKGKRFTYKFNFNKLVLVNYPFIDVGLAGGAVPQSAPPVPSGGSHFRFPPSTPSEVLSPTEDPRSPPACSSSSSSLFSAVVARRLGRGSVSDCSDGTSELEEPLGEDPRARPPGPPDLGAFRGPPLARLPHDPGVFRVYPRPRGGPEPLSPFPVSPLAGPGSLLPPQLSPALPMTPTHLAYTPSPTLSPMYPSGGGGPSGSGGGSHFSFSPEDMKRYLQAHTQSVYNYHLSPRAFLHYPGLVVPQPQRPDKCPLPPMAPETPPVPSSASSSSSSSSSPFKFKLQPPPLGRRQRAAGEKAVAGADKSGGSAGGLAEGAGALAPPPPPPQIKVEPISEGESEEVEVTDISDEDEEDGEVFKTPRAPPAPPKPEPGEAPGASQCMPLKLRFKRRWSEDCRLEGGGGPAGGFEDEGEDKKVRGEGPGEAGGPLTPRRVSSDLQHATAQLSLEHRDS
Method in brief: (§1)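 After expression in yeast as GST fusions, human transcription factors were bound to glutathione beads, DNA-barcoded and mixed with a tag-only sample. The pools were incubated with 200 nmole of a 16-mer random double-stranded DNA library in Tris/NaCl/DTT/glycerol buffer (30 min, room temperature), washed and crosslinked with 0.1% formaldehyde. Proximity ligation with BsaI/T4 ligase ran for 1 h at 37 °C, before PCR amplification and sequencing on an Illumina NextSeq500. Binding signal is a hexamer's read frequency for a factor divided by its frequency for the tag-only sample.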

[2] = target: T2, ETV3L (Homo sapiens, UniProt Q6ZN32 1-361)
T2 sequence: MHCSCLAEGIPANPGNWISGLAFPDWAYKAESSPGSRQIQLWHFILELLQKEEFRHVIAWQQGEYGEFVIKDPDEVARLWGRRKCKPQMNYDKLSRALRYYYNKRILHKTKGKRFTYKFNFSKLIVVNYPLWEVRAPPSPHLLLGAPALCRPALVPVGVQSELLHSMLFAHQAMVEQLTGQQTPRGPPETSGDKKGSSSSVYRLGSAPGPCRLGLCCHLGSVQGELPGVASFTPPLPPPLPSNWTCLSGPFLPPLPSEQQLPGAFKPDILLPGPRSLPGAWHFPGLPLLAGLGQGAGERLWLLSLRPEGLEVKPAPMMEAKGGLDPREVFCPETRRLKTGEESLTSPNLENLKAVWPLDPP
Method in brief: as §1

[3] = target: T3, ETS2 (Homo sapiens, UniProt P15036 1-469)
T3 sequence: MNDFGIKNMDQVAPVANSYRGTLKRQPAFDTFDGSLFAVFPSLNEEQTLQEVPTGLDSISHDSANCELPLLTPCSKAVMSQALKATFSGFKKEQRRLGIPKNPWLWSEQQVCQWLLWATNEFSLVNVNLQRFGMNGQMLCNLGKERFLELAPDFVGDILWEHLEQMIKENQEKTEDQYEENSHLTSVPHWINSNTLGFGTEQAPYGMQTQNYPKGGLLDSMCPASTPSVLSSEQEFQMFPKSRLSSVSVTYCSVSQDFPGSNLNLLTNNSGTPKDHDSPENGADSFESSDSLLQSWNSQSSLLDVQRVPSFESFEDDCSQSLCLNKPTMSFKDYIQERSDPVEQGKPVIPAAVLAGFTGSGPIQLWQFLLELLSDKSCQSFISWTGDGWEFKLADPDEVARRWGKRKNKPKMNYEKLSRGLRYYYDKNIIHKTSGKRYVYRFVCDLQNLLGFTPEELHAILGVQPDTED
Method in brief: as §1

[4] = target: T4, SPDEF (Homo sapiens, UniProt O95238 1-335)
T4 sequence: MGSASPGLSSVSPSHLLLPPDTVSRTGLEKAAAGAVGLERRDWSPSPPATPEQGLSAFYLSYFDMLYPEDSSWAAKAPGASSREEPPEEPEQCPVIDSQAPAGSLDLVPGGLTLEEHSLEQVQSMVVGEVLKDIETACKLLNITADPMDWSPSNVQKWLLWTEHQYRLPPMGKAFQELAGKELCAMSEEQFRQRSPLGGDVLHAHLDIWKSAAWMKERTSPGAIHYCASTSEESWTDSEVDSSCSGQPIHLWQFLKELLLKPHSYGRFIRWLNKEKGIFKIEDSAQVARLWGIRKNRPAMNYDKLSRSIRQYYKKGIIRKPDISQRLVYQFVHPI
Method in brief: as §1

[5] = target: T5, ETV7 (Homo sapiens, UniProt Q9Y603 1-341)
T5 sequence: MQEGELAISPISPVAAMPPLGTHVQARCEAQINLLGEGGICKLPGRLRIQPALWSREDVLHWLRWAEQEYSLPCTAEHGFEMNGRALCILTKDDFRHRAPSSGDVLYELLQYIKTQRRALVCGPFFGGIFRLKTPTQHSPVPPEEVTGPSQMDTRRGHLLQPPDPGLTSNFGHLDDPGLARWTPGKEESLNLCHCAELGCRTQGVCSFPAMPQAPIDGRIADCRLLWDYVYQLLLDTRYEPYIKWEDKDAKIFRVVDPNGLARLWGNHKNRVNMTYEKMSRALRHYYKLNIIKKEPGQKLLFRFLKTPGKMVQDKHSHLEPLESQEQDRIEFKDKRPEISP
Method in brief: as §1

[6] = target: T6, ELF5 (Homo sapiens, UniProt Q9UKW6-2 1-255)
T6 sequence: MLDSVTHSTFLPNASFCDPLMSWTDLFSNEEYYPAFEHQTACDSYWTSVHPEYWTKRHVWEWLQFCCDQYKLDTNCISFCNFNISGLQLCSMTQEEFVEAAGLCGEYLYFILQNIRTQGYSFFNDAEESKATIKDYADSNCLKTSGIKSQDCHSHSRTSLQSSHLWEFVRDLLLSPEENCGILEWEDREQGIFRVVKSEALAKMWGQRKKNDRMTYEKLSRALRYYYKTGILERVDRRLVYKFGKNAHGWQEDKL
Method in brief: as §1

[7] = target: T7, ETV3 (Homo sapiens, UniProt P41162-2 1-143)
T7 sequence: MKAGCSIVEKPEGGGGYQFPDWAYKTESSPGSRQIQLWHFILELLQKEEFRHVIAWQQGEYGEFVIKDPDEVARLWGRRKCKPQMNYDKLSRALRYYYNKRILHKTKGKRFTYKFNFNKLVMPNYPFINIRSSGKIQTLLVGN
Method in brief: as §1

[8] = target: ETV6 (Homo sapiens, UniProt P41212 1-452)
Chain of ETV6 (P41212 whole entry): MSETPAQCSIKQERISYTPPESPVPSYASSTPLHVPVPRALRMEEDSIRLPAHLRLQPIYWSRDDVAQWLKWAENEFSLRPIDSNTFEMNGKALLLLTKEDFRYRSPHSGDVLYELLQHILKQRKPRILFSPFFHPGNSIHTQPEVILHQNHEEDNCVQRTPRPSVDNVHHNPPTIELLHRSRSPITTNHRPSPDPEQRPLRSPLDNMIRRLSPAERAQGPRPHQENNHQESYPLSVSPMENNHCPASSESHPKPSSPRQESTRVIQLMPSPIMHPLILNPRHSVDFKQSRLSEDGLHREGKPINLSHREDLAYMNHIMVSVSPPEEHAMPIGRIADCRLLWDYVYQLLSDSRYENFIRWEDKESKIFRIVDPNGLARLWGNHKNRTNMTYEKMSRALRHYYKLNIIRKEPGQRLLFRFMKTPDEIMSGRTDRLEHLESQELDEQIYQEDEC
Method in brief: as §1

| Sequence | binding signal [1] | binding signal [2] | binding signal [3] | binding signal [4] | binding signal [5] | binding signal [6] | binding signal [7] | binding signal [8] |
| --- | --- | --- | --- | --- | --- | --- | --- | --- |
| CATGCT | 1.2 fold enrichment (6-mer frequency, TF over GST control) | 1.35 fold enrichment (6-mer frequency, TF over GST control) | 1.25 fold enrichment (6-mer frequency, TF over GST control) | 1.2 fold enrichment (6-mer frequency, TF over GST control) | 1.2 fold enrichment (6-mer frequency, TF over GST control) | 1.19 fold enrichment (6-mer frequency, TF over GST control) | 1.19 fold enrichment (6-mer frequency, TF over GST control) | 1.28 fold enrichment (6-mer frequency, TF over GST control) |
| CGAGCA | 1.17 fold enrichment (6-mer frequency, TF over GST control) | 1.13 fold enrichment (6-mer frequency, TF over GST control) | 1.06 fold enrichment (6-mer frequency, TF over GST control) | 1.18 fold enrichment (6-mer frequency, TF over GST control) | 1.06 fold enrichment (6-mer frequency, TF over GST control) | 1.03 fold enrichment (6-mer frequency, TF over GST control) | 1.04 fold enrichment (6-mer frequency, TF over GST control) | 1.06 fold enrichment (6-mer frequency, TF over GST control) |
| GCTGTT | 1.08 fold enrichment (6-mer frequency, TF over GST control) | 1.1 fold enrichment (6-mer frequency, TF over GST control) | 1.09 fold enrichment (6-mer frequency, TF over GST control) | 1.08 fold enrichment (6-mer frequency, TF over GST control) | 1.21 fold enrichment (6-mer frequency, TF over GST control) | 1.04 fold enrichment (6-mer frequency, TF over GST control) | 1.15 fold enrichment (6-mer frequency, TF over GST control) | 1.03 fold enrichment (6-mer frequency, TF over GST control) |
| CTTTCA | 1.44 fold enrichment (6-mer frequency, TF over GST control) | 1.38 fold enrichment (6-mer frequency, TF over GST control) | 1.31 fold enrichment (6-mer frequency, TF over GST control) | 1.26 fold enrichment (6-mer frequency, TF over GST control) | 1.33 fold enrichment (6-mer frequency, TF over GST control) | 1.4 fold enrichment (6-mer frequency, TF over GST control) | 1.39 fold enrichment (6-mer frequency, TF over GST control) | 1.24 fold enrichment (6-mer frequency, TF over GST control) |
| GTCTTC | 1.29 fold enrichment (6-mer frequency, TF over GST control) | 1.23 fold enrichment (6-mer frequency, TF over GST control) | 1.4 fold enrichment (6-mer frequency, TF over GST control) | 1.27 fold enrichment (6-mer frequency, TF over GST control) | 1.14 fold enrichment (6-mer frequency, TF over GST control) | 1.72 fold enrichment (6-mer frequency, TF over GST control) | 1.4 fold enrichment (6-mer frequency, TF over GST control) | 1.32 fold enrichment (6-mer frequency, TF over GST control) |
| TTCTGT | 1.39 fold enrichment (6-mer frequency, TF over GST control) | 1.42 fold enrichment (6-mer frequency, TF over GST control) | 1.29 fold enrichment (6-mer frequency, TF over GST control) | 1.15 fold enrichment (6-mer frequency, TF over GST control) | 1.26 fold enrichment (6-mer frequency, TF over GST control) | 1.29 fold enrichment (6-mer frequency, TF over GST control) | 1.19 fold enrichment (6-mer frequency, TF over GST control) | 1.38 fold enrichment (6-mer frequency, TF over GST control) |
| CATAAC | 1.12 fold enrichment (6-mer frequency, TF over GST control) | 1.18 fold enrichment (6-mer frequency, TF over GST control) | 1.19 fold enrichment (6-mer frequency, TF over GST control) | 1.15 fold enrichment (6-mer frequency, TF over GST control) | 1.18 fold enrichment (6-mer frequency, TF over GST control) | 1.15 fold enrichment (6-mer frequency, TF over GST control) | 1.17 fold enrichment (6-mer frequency, TF over GST control) | 1.23 fold enrichment (6-mer frequency, TF over GST control) |
| GACCTC | 1.52 fold enrichment (6-mer frequency, TF over GST control) | 1.51 fold enrichment (6-mer frequency, TF over GST control) | 1.38 fold enrichment (6-mer frequency, TF over GST control) | 1.29 fold enrichment (6-mer frequency, TF over GST control) | 1.33 fold enrichment (6-mer frequency, TF over GST control) | 1.32 fold enrichment (6-mer frequency, TF over GST control) | 1.28 fold enrichment (6-mer frequency, TF over GST control) | 1.42 fold enrichment (6-mer frequency, TF over GST control) |
| TTTGGA | 1.2 fold enrichment (6-mer frequency, TF over GST control) | 1.21 fold enrichment (6-mer frequency, TF over GST control) | 1.19 fold enrichment (6-mer frequency, TF over GST control) | 1.23 fold enrichment (6-mer frequency, TF over GST control) | 1.3 fold enrichment (6-mer frequency, TF over GST control) | 1.15 fold enrichment (6-mer frequency, TF over GST control) | 1.19 fold enrichment (6-mer frequency, TF over GST control) | 1.15 fold enrichment (6-mer frequency, TF over GST control) |
| TACTCG | 1.3 fold enrichment (6-mer frequency, TF over GST control) | 1.27 fold enrichment (6-mer frequency, TF over GST control) | 1.28 fold enrichment (6-mer frequency, TF over GST control) | 1.2 fold enrichment (6-mer frequency, TF over GST control) | 1.27 fold enrichment (6-mer frequency, TF over GST control) | 1.25 fold enrichment (6-mer frequency, TF over GST control) | 1.28 fold enrichment (6-mer frequency, TF over GST control) | 1.28 fold enrichment (6-mer frequency, TF over GST control) |
| CCAATG | 1.03 fold enrichment (6-mer frequency, TF over GST control) | 1.11 fold enrichment (6-mer frequency, TF over GST control) | 1.08 fold enrichment (6-mer frequency, TF over GST control) | 1.02 fold enrichment (6-mer frequency, TF over GST control) | 1.1 fold enrichment (6-mer frequency, TF over GST control) | 1.05 fold enrichment (6-mer frequency, TF over GST control) | 1.15 fold enrichment (6-mer frequency, TF over GST control) | 1.14 fold enrichment (6-mer frequency, TF over GST control) |
| GTCCCC | 1.23 fold enrichment (6-mer frequency, TF over GST control) | 1.15 fold enrichment (6-mer frequency, TF over GST control) | 1.15 fold enrichment (6-mer frequency, TF over GST control) | 1.14 fold enrichment (6-mer frequency, TF over GST control) | 1.27 fold enrichment (6-mer frequency, TF over GST control) | 1.13 fold enrichment (6-mer frequency, TF over GST control) | 1.14 fold enrichment (6-mer frequency, TF over GST control) | 1.24 fold enrichment (6-mer frequency, TF over GST control) |

Reference: publication PMC7862700, “An all-to-all approach to the identification of sequence-specific readers for epigenetic DNA modifications on cytosine”
